hgDAF12 agonist: activates the H. glycines DAF-12 receptor ligand-binding domain | HEK293 GAL4-hgDAF12 UAS-luciferase reporter, agonist luminescence; normalized to butyrate control | activation, % at 6.8 µM | 370,000 tested, 1.8% active | AID 687014;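 active means activation above a cutoff set at the mean of all screened compounds plus 3 SD, cut at about 10% in these data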
DAX1 StAR inh: inhibitors of DAX1 repression of SF-1 activated StAR promoter. HEK293T StAR-luciferase reporter, SF-1/DAX-1 repression relief. inhibition, % at 6.8 µM. 370,000 tested, 1.1% active;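 active means inhibition above the mean over all tested compounds plus 3 SD, cut at about 3.6% in these data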;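 further: higher inhibition means more luminescence from relief of DAX-1 repression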
ssDAF12 agonist: activates DAF-12 receptor from parasite S. stercoralis | HEK293 ssDAF-12/GRIP1 lit1-tk-luc reporter, luminescence; % of 3 µM dafachronic acid response | activation, % at 6.8 µM | 370,000 tested, 1% active | AID 652126;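 active means activation above the mean over all tested compounds plus 3 SD, cut at about 0.9% in these data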
SMARCA2 activ: activators of SMARCA2 function | MG213 cells, MMTV-luciferase reporter, dexamethasone, overnight | activation, % at 9.1 µM | 370,000 tested, 1% active | AID 652017; in the data active means activation above about 7.8%
hcDAF-12 act: activates DAF-12 receptor from parasite H. contortus; HEK293 hcDAF-12 lit1-tk-luc reporter, luminescence; 0% DMSO, 100% Δ7-dafachronic acid; activation, % at 6.8 µM; 370,000 tested, 1.4% active; AID 652067;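 active means activation above the mean of all tested compounds plus 3 SD, cut at about 5.5% in these data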
Large screens that a line does not name were inactive. Most compounds without a hit are left out; they make up all but 4.2% or so of the library.

COC(=O)[C@]12C[C@H](CC(=O)N3CCCC3)C(=O)N(Cc3ccco3)C1=C[C@H](C(C)C)O[C@@H]2C1CC1	none
C[C@@H]1C=CCCO[C@]12C(=O)N(CC1CC1)c1cccc(Br)c12	none
CCN(CC)C(=O)c1ccc(/C=C/c2c[nH]c3ccccc23)[n+](C)c1	ssDAF12 agonist 1.6
Cc1c(O)ccc(C(=O)COc2ccc(F)cc2)c1O	hgDAF12 agonist 11.7
CC(=O)Nc1sc2c(c1C#N)CCN(Cc1ccccc1)C2	none
O=C(COC(=O)CSc1ccc(F)cc1)NCCCc1ccccc1	ssDAF12 agonist 1.1
O=C(NNc1nc2c(F)cccc2s1)c1cc(=O)c2ccccc2o1	hcDAF-12 act 6.2
CC(Sc1nnc(-c2cccnc2)n1-c1ccccc1F)C(=O)N1CCCc2ccccc21 (stereo not drawn)	SMARCA2 activ 7.9
COc1ccccc1Cn1c(/C=C/c2ccccc2)nc2ccccc21	none
Cc1ccc2nsnc2c1NC(=O)c1cccnc1Cl	ssDAF12 agonist 10.3
Cn1c(CNc2ccccc2F)nc2ccccc21	hgDAF12 agonist 10.6 (no result: DAX1 StAR inh, SMARCA2 activ)
CCCCc1nn2c(N)c(/C=C3\C=Nc4ccccc43)c(=O)nc2s1	ssDAF12 agonist 2.7
Cc1cc(C)nc(N/N=C/C=C/c2ccccc2)n1	none
CN(C)CCCN(C(=O)c1ccc2ccccc2c1)c1nc2cc3c(cc2s1)OCO3	none
COC(=O)C1=CN(c2ccc(C(C)(C)C)cc2)C(N)=C(C#N)C1c1ccccc1F (stereo not drawn)	none
Cc1[nH]n(-c2ccccc2)c(=O)c1C(c1ccc(C(=O)O)cc1)c1c(C)[nH]n(-c2ccccc2)c1=O	ssDAF12 agonist 2.1
COC(=O)c1c(NC(=O)CSc2nnc(Cn3nnc4ccccc43)n2C)sc(C)c1C	none
O=C(O)Cc1sc(Nc2ccccc2)nc1-c1ccc(Cl)cc1	hgDAF12 agonist 11.0
CCn1c(SCC(=O)N2CCN(c3ccccc3)CC2)nc2c([nH]c3ccccc32)c1=O	ssDAF12 agonist 1.2
CN(C)CCN(C(=O)c1ccc2ccccc2c1)c1nc2cc3c(cc2s1)OCCO3	DAX1 StAR inh 3.7
Cc1cc([N+](=O)[O-])ccc1NC(=O)/C=C/c1cccs1	hgDAF12 agonist 11.5
Brc1ccccc1-c1nnc(-c2cccnc2)o1	none
CN1CCCCC(NC(=O)c2ccc3ccccc3c2)C1=O (stereo not drawn)	hgDAF12 agonist 10.6
COc1cccc(OCC(C)CN2CCC(C(O)(c3ccccc3)c3ccccc3)CC2)c1 (stereo not drawn)	none
Cc1ccc2nc(C3CCCCC3)[nH]c2c1	hgDAF12 agonist 12
O=C(OCC(=O)c1c[nH]c2ccccc12)c1cccc([N+](=O)[O-])c1	ssDAF12 agonist 1.8
CN(C)c1cccc(/C=C2\CC3(OC(=O)c4ccc(Cl)cc4)CCCN2C3)c1 (stereo not drawn)	none
CC(CCN1CCC(C(O)(c2ccccc2)c2ccccc2)CC1)Oc1cc(F)cc(C#N)c1 (stereo not drawn)	none
Cc1ccc(NC(=O)CCCC(=O)O)c(-c2nc3ccccc3[nH]c2=O)c1	ssDAF12 agonist 0.9
COc1cccc(C2NC(=O)CCC2[N+](=O)[O-])c1OC (stereo not drawn)	none
CCOc1ccc(CCNC(=O)Cc2ccccc2)cc1OCC	none (no result: DAX1 StAR inh, SMARCA2 activ)
COC(=O)C1CN(Cc2ccccc2)CCS(=O)(=O)N1Cc1ccc(OC)cc1 (stereo not drawn)	none
C=CCCC1CN(Cc2ccc(OC)cc2)S(=O)(=O)c2c(Oc3cc(C)c(C)c(C)c3)cccc2O1 (stereo not drawn)	none
O=C(Nc1nc(-c2ccc(F)cc2)cs1)C1CCN(C(=O)c2ccc(F)cc2)CC1	none
Cc1c(NC(=O)C2CCCN(S(=O)(=O)c3ccc(F)cc3)C2)c(=O)n(-c2ccccc2)n1C (stereo not drawn)	none
CCC(=O)N(C)C[C@@H]1[C@H](c2ccc(C3=CCCCC3)cc2)[C@H](CO)N1C(=O)CC	none
CCC(=O)NCCc1nc2cc(NC(=O)c3cccs3)ccc2n1C	DAX1 StAR inh 3.6
CCOc1ccc(CN2CCN(Cc3cc4ccccc4[nH]3)CC2CCO)cc1 (stereo not drawn)	ssDAF12 agonist 2.0
NS(=O)(=O)c1ccc(N/C=C/C(=O)c2ccc(Br)cc2)cc1	none
CC1=NN(C(=O)CCc2ccc3c(c2)OCO3)C(O)(C(F)(F)F)C1 (stereo not drawn)	ssDAF12 agonist 9.7
Cc1ccc(C)c(OCC(=O)O/N=C(\N)c2cccnc2)c1	none
O=C(Nc1ccc(Oc2ccccc2)cc1)C1CCN(c2nnc(-n3cccc3)s2)CC1	none
O=C(Cn1nnc2ccccc21)c1ccc(Br)cc1	none
c1ccc2c(c1)Cc1cc(CN3CCOCC3)ccc1-2	hgDAF12 agonist 13
Nc1nc(COc2ccccc2)cs1	SMARCA2 activ 7.9
Nc1nc(N)c(N=O)c(OCC2CCCCC2)n1	hgDAF12 agonist 12.1
COc1cccc(/C=C2\CC3(OC(=O)C(C)(C)C)CCCN2C3)c1 (stereo not drawn)	none
CC(=O)NC(CCS(C)(=O)=O)C(=O)N1CCc2ccccc21 (stereo not drawn)	ssDAF12 agonist 1.0, hcDAF-12 act 5.6
CCOC(=O)c1[nH]c2c(c1C)C(=O)CC(c1ccco1)C2 (stereo not drawn)	DAX1 StAR inh 7.0
Cc1ccc(NC(=S)NCC2CCCO2)cc1 (stereo not drawn)	none
Cc1ccnc(NC(=O)c2ccc(S(=O)(=O)N3CCCC3)cc2)c1	none
CC(=O)Oc1ccc(-c2csc(Nc3ccc(Cl)cn3)n2)cc1	none
Cc1ccccc1/C=N/Nc1ccnc2cc(Cl)ccc12	none
COc1ccc(/C=N/N=C2/SCC(=O)N2Cc2ccccc2)cc1	hgDAF12 agonist 12.8
COC1CCN(C(=O)C2CCC(=O)N(C3CCCCCC3)C2)CC1 (stereo not drawn)	hcDAF-12 act 6.3
O=C(/C=C/c1ccc([N+](=O)[O-])cc1)c1ccco1	none
CCOC(=O)Cn1c(C(=O)OCC)cc2sccc21	none
Cc1ccc([C@H]2C[C@@H](O)[C@H](n3cc(C4CC4)nn3)CN2CC2CCCCC2)cc1	SMARCA2 activ 7.8
COc1ccc(C(=O)COC(=O)c2ccccc2O)c(OC)c1	hgDAF12 agonist 11.6, DAX1 StAR inh 3.9
COc1ccc(/C(C#N)=C/c2ccccn2)cc1	hgDAF12 agonist 12.2
Clc1ccc(CN2CCN(N=Cc3cccc(OCc4ccccc4)c3)CC2)cc1	none
O=C(COc1ccccc1F)NCCc1ccc2c(c1)OCCO2	none
O=C1NC[C@H](CCCCN2CCN(CCc3ccccc3)C(=O)C2=O)N(Cc2ccccc2)C1=O	none
N#C/C(=C\c1ccccn1)c1nc2ccccc2s1	none
O=C(NC1CCCCC1)c1cc(-c2ccc(O)cc2)on1	none

Screening data deposited in PubChem by The Scripps Research Institute Molecular Screening Center.
